Assay results from PubChem BioAssay AID1159580 (chemical genetic matrix, 2015).
“And” between values parts separate entries of the source, which are not always exact repeats. Equal entries are not always repeated. In all, about 5,500 compounds went through this assay and about 2,000 (36%) were called active. Not shown: some 18% with an inconclusive outcome. No stated cut-off is given here; in the data, active means normalized growth mostly below about 0.91 (no sharp cut-off); inconclusive means no clear call, values can overlap the other calls; inactive means mostly above about 0.92. This is one part of the list.

Test: chemical genetic growth profiling, strain panel (AID 1159580);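 further: tested at 20 µM; growth read once vehicle control cultures reached saturation at 30 °C; 1 = growth at the plate median or of vehicle wells; lower values mean less growth of the strain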
Conditions: S. cerevisiae deletion strains, growth OD

Measured: normalized growth

NC(Cc1ccc(F)cc1)C(=O)O (configuration not stated)
inactive: locus YAL013W, strain DEP1, hits give low values 1.01 | locus YAL021C, strain ccr4, hits give low values 0.987 | locus YAL026C, strain drs2, hits give low values 1.03 | locus YAL030W, strain snc1, hits give low values 1.01 | locus YBL061C, strain skt5, hits give low values 1.03 | locus YBR009C, strain hhf1, hits give low values 1.03 | locus YBR021W, strain FUR4, hits give low values 0.99 | locus YBR023C, strain chs3, hits give low values 1.01 | locus YBR171W, strain sec66, hits give low values 1.03 | locus YBR229C, strain ROT2, hits give low values 1.01 | locus YBR231C, strain swc5, hits give low values 1.02 | locus YCL011C, strain gbp2, hits give low values 1.02 | locus YCL016C, strain dcc1, hits give low values 1.01 | locus YCL029C, strain bik1, hits give low values 1.03 | locus YCL061C, strain MRC1, hits give low values 1.01 | locus YCL069W, strain vba3, hits give low values 1.01 | locus YCR088W, strain abp1, hits give low values 1.02 | locus YDL005C, strain med2, hits give low values 1.01 | locus YDL035C, strain GPR1, hits give low values 1.01 | locus YDL040C, strain nat1, hits give low values 1 | locus YDL074C, strain BRE1, hits give low values 1.01 | locus YDL101C, strain DUN1, hits give low values 1.01 | locus YDL134C, strain PPH21, hits give low values 1.01 | locus YDL185W, strain tfp1, hits give low values 1.03 | locus YDL192W, strain arf1, hits give low values 1.02 | locus YDR001C, strain nth1, hits give low values 1.01 | locus YDR069C, strain doa4, hits give low values 1.02 | locus YDR101C, strain arx1, hits give low values 1.04 | locus YDR137W, strain rgp1, hits give low values 0.994 | locus YDR150W, strain NUM1, hits give low values 0.997 | locus YDR159W, strain sac3, hits give low values 1.02 | locus YDR162C, strain NBP2, hits give low values 1.02 | locus YDR195W, strain ref2 1.04 | locus YDR297W, strain sur2, hits give low values 1.02 | locus YDR318W, strain mcm21, hits give low values 1.02 | locus YDR334W, strain swr1, hits give low values 1.02 | locus YDR335W, strain msn5, hits give low values 1.02 | locus YDR388W, hits give low values 1.03 | locus YDR392W, strain spt3, hits give low values 0.923 | locus YDR502C, strain sam2, hits give low values 1.02 | locus YEL003W, strain gim4, hits give low values 1.02 | locus YEL037C, strain rad23, hits give low values 1.01 | locus YEL061C, strain CIN8 (second series), hits give low values 1.02 | locus YEL061C, strain CIN8, hits give low values 1 | locus YER015W, strain faa2, hits give low values 1.02 | locus YER016W, strain bim1, hits give low values 1.02 | locus YER110C, hits give low values 1.04 | locus YER111C, strain swi4, hits give low values 1.03 | locus YER155C, strain BEM2 (second series), hits give low values 1.04 | locus YER155C, strain BEM2, hits give low values 1 | locus YER167W, strain BCK2, hits give low values 1 | locus YFR010W, strain ubp6, hits give low values 1.01 | locus YGL078C, strain dbp3, hits give low values 1.02 | locus YGL086W, strain mad1, hits give low values 1 | locus YGL167C, strain pmr1, hits give low values 1.02 | locus YGL173C, strain kem1, hits give low values 1.02 | locus YGL227W, strain vid30, hits give low values 1.02 | locus YGL240W, strain doc1, hits give low values 1.03 | locus YGL248W, strain PDE1, hits give low values 1.02 | locus YGL253W, strain hxk2, hits give low values 1.04 | locus YGR135W, strain pre9, hits give low values 1.02 | locus YGR229C, strain SMI1, hits give low values 0.992 | locus YGR252W, strain gcn5, hits give low values 1.06 | locus YHR013C, strain ard1, hits give low values 1.01 | locus YHR027C, strain rpn1, hits give low values 1.01 | locus YHR030C, strain SLT2, hits give low values 1.01 and 1.02 | locus YHR079C, strain IRE1 (second series), hits give low values 1.03 | locus YHR079C, strain IRE1, hits give low values 1.02 | locus YHR094C, strain hxt1, hits give low values 1.02 | locus YHR129C, strain ARP1, hits give low values 1.01 | locus YHR142W, strain chs7, hits give low values 0.996 | locus YHR200W, strain rpn10, hits give low values 1.02 | locus YIL066C, strain RNR3, hits give low values 1.01 | locus YIL073C, strain SPO22, hits give low values 1.09 | locus YIL125W, strain kgd1, hits give low values 1.02 | locus YIR030C, strain dcg1, hits give low values 1.02 | locus YJL092W, strain hpr5, hits give low values 1.02 | locus YJL095W, strain BCK1 (second series), hits give low values 1.01 | locus YJL095W, strain BCK1, hits give low values 1.02 and 1.03 | locus YJL115W, strain asf1, hits give low values 1.01 | locus YJL129C, strain trk1, hits give low values 1.01 | locus YJL134W, strain LCB3, hits give low values 1 | locus YJL154C, strain vps35, hits give low values 1.01 | locus YJL164C, strain tpk1, hits give low values 0.966 | locus YJL166W, strain qcr8, hits give low values 1 | locus YJL168C, strain set2, hits give low values 1.01 | locus YJL187C, strain SWE1 (second series), hits give low values 1.03 | locus YJL187C, strain SWE1, hits give low values 1.02 | locus YJR043C, strain POL32, hits give low values 1 | locus YJR066W, strain TOR1, hits give low values 1 | locus YJR075W, strain HOC1, hits give low values 1.01 | locus YKL009W, strain mrt4, hits give low values 1 | locus YKL068W, hits give low values 1.01 | locus YKL085W, strain MDH1 (second series), hits give low values 1.02 | locus YKL085W, strain MDH1, hits give low values 1.02 | locus YKL160W, strain elf1, hits give low values 0.99 | locus YKR001C, strain vps1, hits give low values 1.01 | locus YKR026C, strain gcn3, hits give low values 1.03 | locus YKR091W, strain srl3, hits give low values 1.02 | locus YLL001W, strain dnm1, hits give low values 1 | locus YLL026W, hits give low values 1.01 | locus YLL041C, strain sdh2, hits give low values 1.01 | locus YLR027C, strain aat2, hits give low values 1.01 | locus YLR039C, strain RIC1, hits give low values 1.04 | locus YLR058C, strain SHM2, hits give low values 1.02 | locus YLR102C, strain apc9, hits give low values 1.03 | locus YLR113W, strain HOG1, hits give low values 1.03 | locus YLR221C, strain rsa3, hits give low values 0.993 | locus YLR258W, strain gsy2, hits give low values 1.02 | locus YLR262C, strain YPT6 (second series), hits give low values 0.997 | locus YLR262C, strain YPT6, hits give low values 1.06 | locus YLR268W, strain sec22, hits give low values 1.03 | locus YLR320W, strain mms22, hits give low values 1.02 | locus YLR330W, strain CHS5, hits give low values 1.01 | locus YLR342W, strain FKS1 (second series), hits give low values 0.979 | locus YLR342W, strain FKS1, hits give low values 1.02 | locus YLR357W, strain rsc2, hits give low values 1.01 | locus YLR370C, strain arc18, hits give low values 1.02 | locus YLR371W, strain rom2, hits give low values 1.02 | locus YLR384C, strain iki3, hits give low values 1.02 | locus YLR418C, strain cdc73, hits give low values 1.02 | locus YML016C, strain PPZ1, hits give low values 1 | locus YML032C, strain rad52, hits give low values 1.03 | locus YML120C, strain ndi1, hits give low values 1.01 | locus YML124C, strain tub3, hits give low values 1.02 | locus YMR058W, strain fet3, hits give low values 1.02 | locus YMR078C, strain ctf18, hits give low values 1.04 | locus YMR125W, strain sto1, hits give low values 1.04 | locus YMR129W, hits give low values 1.01 | locus YMR205C, strain PFK2, hits give low values 1.02 | locus YMR223W, strain ubp8, hits give low values 1.02 | locus YMR231W, strain pep5, hits give low values 1.02 | locus YMR263W, strain SAP30, hits give low values 1.01 | locus YMR307W, strain GAS1, hits give low values 1.05 | locus YNL067W, strain RPL9B, hits give low values 1.03 | locus YNL071W, strain lat1, hits give low values 1 | locus YNL128W, strain TEP1, hits give low values 1.04 | locus YNL183C, strain NPR1, hits give low values 0.969 | locus YNL209W, strain ssb2, hits give low values 1.02 | locus YNL233W, strain BNI4, hits give low values 1.02 | locus YNL248C, strain rpa49, hits give low values 0.982 | locus YNL250W, strain rad50, hits give low values 1.02 | locus YNL271C, strain bni1, hits give low values 1.04 | locus YNL298W, strain CLA4, hits give low values 1.02 | locus YNL307C, strain MCK1, hits give low values 1.03 | locus YNL322C, strain KRE1 (second series), hits give low values 1.01 | locus YNR049C, strain mso1, hits give low values 1.04 | locus YNR052C, strain pop2, hits give low values 1.02 | locus YOL012C, strain htz1 1.76 | locus YOL147C, strain pex11, hits give low values 1.03 | locus YOR001W, strain rrp6, hits give low values 1.01 | locus YOR061W, strain CKA2, hits give low values 1.02 | locus YOR069W, strain VPS5, hits give low values 1 | locus YOR070C, strain gyp1, hits give low values 1.01 | locus YOR080W, strain dia2, hits give low values 1.02 | locus YOR083W, strain WHI5, hits give low values 0.985 | locus YOR106W, strain vam3, hits give low values 0.992 | locus YOR136W, strain idh2, hits give low values 1.05 | locus YOR144C, strain elg1, hits give low values 1.02 | locus YOR184W, strain ser1, hits give low values 1.04 | locus YOR231W, strain MKK1, hits give low values 1.05 | locus YOR265W, strain rbl2, hits give low values 1.01 | locus YOR270C, strain vph1, hits give low values 1.02 | locus YOR290C, strain snf2, hits give low values 0.998 | locus YOR316C, strain cot1, hits give low values 1.02 | locus YPL051W, strain arl3, hits give low values 0.998 | locus YPL055C, strain LGE1, hits give low values 1.02 | locus YPL078C, strain atp4, hits give low values 0.988 | locus YPL106C, strain sse1, hits give low values 1.02 | locus YPL240C, strain hsp82, hits give low values 1.03 | locus YPL241C, strain CIN2, hits give low values 1 | locus YPL256C, strain CLN2, hits give low values 1.02 | locus YPR119W, strain clb2, hits give low values 1.02 | locus YPR141C, strain kar3, hits give low values 1.03 | locus YPR163C, strain tif3, hits give low values 1.04 | locus YPR167C, strain met16, hits give low values 1.03 | strain wtn01, hits give low values 1.03
